Among the data in PubChem BioAssay (EPA / NIEHS) are outcome and AC50 values, retold here.

In assay [1] the target is X-box-binding protein 1 (Homo sapiens) (UniProt P17861). Description: ATG_Xbp1_CIS: Attagene CIS-FACTORIAL HepG2 Assay for human X-box Binding Protein 1 (XBP1) (AID 2282972). As to conditions: HepG2 XBP1 cis-element reporter, Attagene multiplex; actives raise or lower the signal. In outline: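 HepG2, transient MRTU transfection (cis-promoter driven), 24 h compound exposure. Total RNA → oligo(dT) RT → PCR → 6-FAM labeling → HpaI cut → CE. Bidirectional fit vs DMSO.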
X-box-binding protein 1 (Homo sapiens), sequence (P17861 whole entry, looked up): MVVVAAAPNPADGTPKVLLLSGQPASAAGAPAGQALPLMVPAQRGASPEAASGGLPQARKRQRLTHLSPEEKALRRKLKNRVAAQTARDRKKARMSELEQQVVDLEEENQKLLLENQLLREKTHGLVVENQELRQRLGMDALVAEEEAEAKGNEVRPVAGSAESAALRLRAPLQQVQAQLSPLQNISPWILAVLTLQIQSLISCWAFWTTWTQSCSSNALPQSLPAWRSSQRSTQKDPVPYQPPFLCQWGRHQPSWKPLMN

Assay [2] has as its target Hepatocyte nuclear factor 4-alpha (Homo sapiens) (UniProt P41235). The assay is described as follows: ATG_HNF4a_TRANS: Attagene TRANS-FACTORIAL HepG2 Assay for human Hepatocyte Nuclear Factor 4 alpha (HNF4a) (AID 2282982; active means hit-call score of the fitted dose curve at least 0.9, where 1 is the maximum). As to conditions: HepG2 HNF4a transactivation reporter, mRNA readout. In outline:
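Transfected HepG2 reporter cells are dosed for 24 h; reporter RNA is reverse-transcribed, amplified, fluorescently labelled and HpaI-digested before CE sizing. Positive-direction fit against DMSO.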

Assay [3] is described as follows: ATG_M_06_TRANS: Attagene TRANS-FACTORIAL HepG2 Assay for M06 Transcription Factor (Internal Marker) (AID 2282983; active means hit-call score of the fitted dose curve at least 0.9, where 1 is the maximum;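 further: reporter transcript level by RT-PCR then capillary electrophoresis fluorescence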). The note with it: HepG2 Attagene TRANS M06 internal marker reporter. In outline:
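HepG2 cells transiently transfected with GAL4-UAS multiple reporter units, dosed 24 h. Reporter RNA reverse-transcribed, PCR-amplified, 6-FAM-labeled, HpaI-digested and quantified by capillary electrophoresis; this internal-marker signal fitted upward relative to DMSO.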

Assay [4] deals with Nuclear receptor subfamily 4 group A member 2 (Homo sapiens) (UniProt P43354). The assay is described as follows: ATG_NURR1_TRANS: Attagene TRANS-FACTORIAL HepG2 Assay for human Nuclear Receptor Related Protein 1 (NURR1) (AID 2282985; active means hit-call score of the fitted dose curve at least 0.9, where 1 is the maximum). As to conditions: HepG2 Attagene TRANS reporter, mRNA readout. In outline:
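Cells: HepG2, transiently transfected. Exposure: 24 h. Detection: fluorescence of labelled RT-PCR products separated by capillary electrophoresis; upward fit versus DMSO.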

Assay [5] concerns the target Transcriptional activator Myb (Homo sapiens) (UniProt P10242). Description: ATG_Myb_CIS: Attagene CIS-FACTORIAL HepG2 Assay for human Myeloblastosis (Myb) Proto-Oncogene Transcription Factor (AID 2282986). As to conditions: HepG2 Attagene CIS-FACTORIAL Myb reporter transcription; actives raise or lower the signal. In outline: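 After 24 h of compound dosing, total RNA from transfected HepG2 cells is reverse-transcribed and the reporter sequences amplified, labeled and separated by capillary electrophoresis. Values come from bidirectional fitting against DMSO.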

The target in assay [6] is Nuclear respiratory factor 1 (Homo sapiens) (UniProt Q16656). Description: ATG_NRF1_CIS: Attagene CIS-FACTORIAL HepG2 Assay for human Nuclear Respiratory Factor 1 (NRF1) Orphan Gene (AID 2282987). As to conditions: HepG2 NRF1 cis-element reporter, Attagene multiplex; actives raise or lower the signal. In outline: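 Measured: fluorescent reporter-specific RT-PCR products from transfected HepG2 cells, separated by capillary electrophoresis. Exposure lasted 24 h. Analysis used bidirectional curve fitting with DMSO as negative control.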
Nuclear respiratory factor 1 (Homo sapiens), sequence (Q16656 whole entry, looked up): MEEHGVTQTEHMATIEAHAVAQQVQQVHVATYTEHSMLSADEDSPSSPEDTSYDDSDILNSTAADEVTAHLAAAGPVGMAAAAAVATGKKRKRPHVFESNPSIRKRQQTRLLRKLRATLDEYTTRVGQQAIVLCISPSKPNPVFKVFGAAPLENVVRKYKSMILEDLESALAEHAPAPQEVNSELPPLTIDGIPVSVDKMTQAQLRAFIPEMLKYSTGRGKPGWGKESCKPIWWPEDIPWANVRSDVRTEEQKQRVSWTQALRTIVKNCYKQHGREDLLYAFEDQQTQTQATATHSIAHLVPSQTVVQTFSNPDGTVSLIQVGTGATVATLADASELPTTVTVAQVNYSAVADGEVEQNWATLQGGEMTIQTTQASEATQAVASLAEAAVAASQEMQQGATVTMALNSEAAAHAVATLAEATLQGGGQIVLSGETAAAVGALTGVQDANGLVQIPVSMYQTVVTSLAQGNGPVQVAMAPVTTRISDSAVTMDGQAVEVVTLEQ

Assay [7] is described as follows: ATG_NFI_CIS: Attagene CIS-FACTORIAL HepG2 Assay for human Nuclear Factor I (NFI) (AID 2282989). As to conditions: HepG2 cis-regulatory reporter, NFI response element transcription; actives raise or lower the signal. The procedure, abridged:
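Cells: human liver HepG2, transiently transfected with promoter-regulated reporter transcription units. Exposure 24 h. Detection: fluorescent RT-PCR products separated by capillary electrophoresis, normalised to DMSO negative control.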

For assay [8], the target named is Myc proto-oncogene protein (Homo sapiens) (UniProt P01106). Description: ATG_Myc_CIS: Attagene CIS-FACTORIAL HepG2 Assay for human Myelocytomatosis (Myc) Proto-Oncogene Transcription Factor (AID 2282990). The note with it: HepG2, Attagene cis-reporter transcription factor activity; actives raise or lower the signal. The procedure, abridged: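 After 24 h chemical treatment of HepG2 cells carrying multiplexed cis-regulated reporter constructs, reporter transcripts quantified by RT-PCR and capillary electrophoresis of fluorescent fragments. Gain or loss fitted against DMSO baseline.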
Myc proto-oncogene protein (Homo sapiens), sequence (P01106 whole entry, looked up, the tested form may be a part): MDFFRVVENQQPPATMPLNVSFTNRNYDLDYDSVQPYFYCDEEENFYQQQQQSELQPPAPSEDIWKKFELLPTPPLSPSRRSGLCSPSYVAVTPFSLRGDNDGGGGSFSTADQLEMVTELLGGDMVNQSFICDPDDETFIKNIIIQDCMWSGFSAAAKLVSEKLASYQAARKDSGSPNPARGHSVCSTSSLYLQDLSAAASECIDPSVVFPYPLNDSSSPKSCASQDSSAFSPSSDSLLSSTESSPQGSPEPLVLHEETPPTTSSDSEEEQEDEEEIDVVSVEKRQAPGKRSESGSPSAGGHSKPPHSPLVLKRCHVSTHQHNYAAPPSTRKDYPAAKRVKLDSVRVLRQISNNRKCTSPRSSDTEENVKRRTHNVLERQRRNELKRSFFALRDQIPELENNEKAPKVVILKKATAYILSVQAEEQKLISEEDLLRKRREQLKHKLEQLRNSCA

Assay [9] in a line: ATG_M_19_TRANS: Attagene TRANS-FACTORIAL HepG2 Assay for M19 Transcription Factor (Internal Marker) (AID 2282974; active means hit-call score of the fitted dose curve at least 0.9, where 1 is the maximum). As to conditions: HepG2 Attagene TRANS-FACTORIAL M19 internal marker reporter. The procedure, abridged: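 Transfected HepG2 (GAL4-UAS MRTUs), 24 h compound, TriZol RNA, DNase-treated RT, reporter PCR, FAM label, HpaI digest, CE fluorescence; gain vs DMSO.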
Assay [10] can be described thus: ATG_GAL4_TRANS: Attagene TRANS-FACTORIAL HepG2 Assay for GAL4 (Internal Marker) (AID 2282976; active means hit-call score of the fitted dose curve at least 0.9, where 1 is the maximum). The note with it: HepG2 Attagene TRANS GAL4 internal marker reporter. In outline:
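Background-control readout: GAL4-UAS reporter transcript in transiently transfected HepG2 cells after 24 h compound exposure. Measured by RT-PCR, 6-FAM primer extension, HpaI digest and capillary electrophoresis; gain-of-signal fit versus DMSO.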

In assay [11] the target is Glucocorticoid receptor (Homo sapiens) (UniProt P04150). Description: ATG_GR_TRANS: Attagene TRANS-FACTORIAL HepG2 Assay for human Glucocorticoid Receptor (GR) (AID 2282978; active means hit-call score of the fitted dose curve at least 0.9, where 1 is the maximum;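 further: activators score as hits since higher reporter transcript over DMSO is fitted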). The note with it: HepG2 Attagene TRANS GR reporter, mRNA transcription. The procedure, abridged:
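After 24 h incubation with test chemical, transfected HepG2 cells were lysed for RNA; reporter cDNA was amplified, FAM-labelled, HpaI-digested and sized on a capillary analyser. Signal gain relative to DMSO was scored.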

Assay [12] can be described thus: ATG_M_32_TRANS: Attagene TRANS-FACTORIAL HepG2 Assay for M32 Transcription Factor (Internal Marker) (AID 2282984; active means hit-call score of the fitted dose curve at least 0.9, where 1 is the maximum). The note with it: HepG2 Attagene TRANS M32 internal marker reporter. The procedure, abridged:
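Using transiently transfected HepG2 cells exposed to test chemicals for 24 h, reporter transcripts are converted to labelled cDNA fragments and quantified by capillary electrophoresis. DMSO defines the activity baseline.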

Assay [13] deals with Bile acid receptor (Homo sapiens) (UniProt Q96RI1). Description: ATG_FXR_TRANS: Attagene TRANS-FACTORIAL HepG2 Assay for Farnesoid X Receptor (FXR) (AID 2282979; active means hit-call score of the fitted dose curve at least 0.9, where 1 is the maximum;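 further: hits raise reporter mRNA above DMSO so AC50 marks FXR activation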). As to conditions: HepG2 Attagene TRANS FXR-GAL4 reporter transcription. The procedure, abridged:
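HepG2 cells were transiently transfected with GAL4-UAS reporters driven by chimeric NR-Gal4 proteins and dosed for 24 h. Reporter mRNA was quantified by RT-PCR, fluorescent labelling, HpaI digestion and capillary electrophoresis, with gain of signal scored versus DMSO.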

In assay [14] the target is Oxysterols receptor LXR-alpha (Homo sapiens) (UniProt Q13133). The assay is described as follows: ATG_LXRa_TRANS: Attagene TRANS-FACTORIAL HepG2 Assay for human Liver X Receptor alpha (LXRa) (AID 2282980; active means hit-call score of the fitted dose curve at least 0.9, where 1 is the maximum). As to conditions: HepG2 Attagene TRANS reporter, LXRa transactivation. The procedure, abridged: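 HepG2 cells transiently transfected with GAL4-UAS reporter units for chimeric NR-Gal4 proteins, exposed to chemicals for 24 h. Reporter mRNA quantified by RT-PCR and capillary electrophoresis; gain of signal fitted relative to DMSO.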
Oxysterols receptor LXR-alpha (Homo sapiens), sequence (Q13133 whole entry, looked up, the tested form may be a part): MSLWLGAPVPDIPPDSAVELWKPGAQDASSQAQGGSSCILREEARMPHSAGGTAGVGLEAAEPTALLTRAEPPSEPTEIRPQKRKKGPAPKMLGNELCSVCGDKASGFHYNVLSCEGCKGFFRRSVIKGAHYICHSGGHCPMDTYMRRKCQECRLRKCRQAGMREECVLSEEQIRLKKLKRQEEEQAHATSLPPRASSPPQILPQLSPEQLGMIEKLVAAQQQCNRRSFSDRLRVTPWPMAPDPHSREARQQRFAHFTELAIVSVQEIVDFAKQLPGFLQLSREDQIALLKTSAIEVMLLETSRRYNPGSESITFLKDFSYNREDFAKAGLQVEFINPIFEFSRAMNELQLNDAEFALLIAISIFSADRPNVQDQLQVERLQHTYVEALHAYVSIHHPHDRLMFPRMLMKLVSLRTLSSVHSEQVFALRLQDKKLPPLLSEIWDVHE

For assay [15], the target named is Oxysterols receptor LXR-beta (Homo sapiens) (UniProt P55055). Description: ATG_LXRb_TRANS: Attagene TRANS-FACTORIAL HepG2 Assay for human Liver X Receptor beta (LXRb) (AID 2282981; active means hit-call score of the fitted dose curve at least 0.9, where 1 is the maximum). As to conditions: HepG2 Attagene TRANS GAL4-LXRb reporter, mRNA. In outline: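 Cells: HepG2, transiently transfected with GAL4-UAS reporter units plus LXRb-Gal4 fusion. Treatment: 24 h. Detection: reporter mRNA by RT-PCR, 6-FAM labelling, HpaI digestion, capillary electrophoresis.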

Results filed as inconclusive are left out. The source made the active and inactive calls. How the source made its calls, unless noted: active means hit-call score of the fitted dose curve at least 0.9, where 1 is the maximum; inactive means score below 0.9.

Bile acid receptor (Homo sapiens), sequence (Q96RI1 whole entry, looked up, the tested form may be a part): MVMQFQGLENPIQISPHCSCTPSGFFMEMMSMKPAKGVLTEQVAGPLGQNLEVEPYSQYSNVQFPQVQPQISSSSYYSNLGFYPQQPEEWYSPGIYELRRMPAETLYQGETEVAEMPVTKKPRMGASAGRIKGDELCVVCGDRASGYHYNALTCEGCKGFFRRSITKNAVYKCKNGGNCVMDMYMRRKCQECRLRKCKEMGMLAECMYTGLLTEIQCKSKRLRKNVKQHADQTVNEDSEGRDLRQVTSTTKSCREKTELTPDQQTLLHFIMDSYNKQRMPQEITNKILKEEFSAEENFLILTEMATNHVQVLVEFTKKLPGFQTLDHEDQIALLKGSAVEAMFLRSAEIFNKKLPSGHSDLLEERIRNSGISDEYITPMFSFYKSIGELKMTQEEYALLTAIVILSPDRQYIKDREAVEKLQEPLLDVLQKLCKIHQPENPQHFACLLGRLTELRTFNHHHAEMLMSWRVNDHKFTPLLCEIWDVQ
Glucocorticoid receptor (Homo sapiens), sequence (P04150 whole entry, looked up): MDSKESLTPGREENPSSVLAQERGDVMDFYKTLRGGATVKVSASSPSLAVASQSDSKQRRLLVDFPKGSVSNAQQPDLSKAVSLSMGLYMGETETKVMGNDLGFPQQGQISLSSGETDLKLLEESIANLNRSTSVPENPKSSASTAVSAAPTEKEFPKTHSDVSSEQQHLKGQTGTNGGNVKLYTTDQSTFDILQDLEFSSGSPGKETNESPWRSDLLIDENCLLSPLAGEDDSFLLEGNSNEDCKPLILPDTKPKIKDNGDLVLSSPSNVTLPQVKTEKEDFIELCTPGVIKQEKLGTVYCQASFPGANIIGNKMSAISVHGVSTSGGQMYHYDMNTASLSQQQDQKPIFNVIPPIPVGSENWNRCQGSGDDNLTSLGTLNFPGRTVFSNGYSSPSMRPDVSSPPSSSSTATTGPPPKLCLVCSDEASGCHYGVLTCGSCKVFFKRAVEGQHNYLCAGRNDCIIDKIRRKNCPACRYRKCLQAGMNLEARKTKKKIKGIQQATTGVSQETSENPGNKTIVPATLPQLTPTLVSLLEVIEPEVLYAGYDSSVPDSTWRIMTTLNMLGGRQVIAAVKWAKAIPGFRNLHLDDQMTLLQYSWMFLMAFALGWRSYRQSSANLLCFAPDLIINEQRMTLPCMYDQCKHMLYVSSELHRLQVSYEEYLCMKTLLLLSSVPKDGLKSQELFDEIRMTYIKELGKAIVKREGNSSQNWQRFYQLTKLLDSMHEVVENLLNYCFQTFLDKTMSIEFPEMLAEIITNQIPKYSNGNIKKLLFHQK
Nuclear receptor subfamily 4 group A member 2 (Homo sapiens), sequence (P43354 whole entry, looked up): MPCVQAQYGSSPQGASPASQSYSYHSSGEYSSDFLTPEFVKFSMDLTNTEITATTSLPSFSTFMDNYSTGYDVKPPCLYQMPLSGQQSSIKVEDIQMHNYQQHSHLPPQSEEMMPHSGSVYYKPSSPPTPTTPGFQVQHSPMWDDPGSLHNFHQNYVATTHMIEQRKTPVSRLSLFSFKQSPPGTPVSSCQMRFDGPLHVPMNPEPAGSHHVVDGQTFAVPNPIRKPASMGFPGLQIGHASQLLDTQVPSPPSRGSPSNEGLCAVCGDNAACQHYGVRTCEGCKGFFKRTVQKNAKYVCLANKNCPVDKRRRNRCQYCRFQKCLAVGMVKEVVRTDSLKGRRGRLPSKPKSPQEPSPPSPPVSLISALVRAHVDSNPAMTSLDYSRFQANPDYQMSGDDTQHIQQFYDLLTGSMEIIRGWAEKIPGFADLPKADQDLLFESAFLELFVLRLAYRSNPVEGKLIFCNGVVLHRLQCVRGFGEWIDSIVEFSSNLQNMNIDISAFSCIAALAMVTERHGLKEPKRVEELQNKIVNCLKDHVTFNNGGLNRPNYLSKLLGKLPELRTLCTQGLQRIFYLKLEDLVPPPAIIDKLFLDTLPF
Transcriptional activator Myb (Homo sapiens), sequence (P10242 whole entry, looked up): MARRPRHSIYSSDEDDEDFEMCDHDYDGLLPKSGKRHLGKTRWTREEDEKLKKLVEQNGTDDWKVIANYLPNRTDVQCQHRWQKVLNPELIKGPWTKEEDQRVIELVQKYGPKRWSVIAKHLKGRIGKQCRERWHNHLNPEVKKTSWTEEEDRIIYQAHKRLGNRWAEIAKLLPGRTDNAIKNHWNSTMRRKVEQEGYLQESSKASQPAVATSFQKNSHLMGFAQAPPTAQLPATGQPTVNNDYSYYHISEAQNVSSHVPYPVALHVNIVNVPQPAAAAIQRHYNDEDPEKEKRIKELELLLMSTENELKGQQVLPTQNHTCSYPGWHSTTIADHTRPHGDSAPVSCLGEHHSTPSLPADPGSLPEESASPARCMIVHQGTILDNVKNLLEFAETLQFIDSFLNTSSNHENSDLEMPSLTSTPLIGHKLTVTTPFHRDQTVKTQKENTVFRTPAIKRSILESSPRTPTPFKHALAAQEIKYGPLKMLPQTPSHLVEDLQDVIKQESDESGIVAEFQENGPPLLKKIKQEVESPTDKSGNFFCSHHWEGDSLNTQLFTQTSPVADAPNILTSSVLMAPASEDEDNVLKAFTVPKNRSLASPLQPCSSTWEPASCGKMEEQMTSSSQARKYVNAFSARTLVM
Hepatocyte nuclear factor 4-alpha (Homo sapiens), sequence (P41235 whole entry, looked up): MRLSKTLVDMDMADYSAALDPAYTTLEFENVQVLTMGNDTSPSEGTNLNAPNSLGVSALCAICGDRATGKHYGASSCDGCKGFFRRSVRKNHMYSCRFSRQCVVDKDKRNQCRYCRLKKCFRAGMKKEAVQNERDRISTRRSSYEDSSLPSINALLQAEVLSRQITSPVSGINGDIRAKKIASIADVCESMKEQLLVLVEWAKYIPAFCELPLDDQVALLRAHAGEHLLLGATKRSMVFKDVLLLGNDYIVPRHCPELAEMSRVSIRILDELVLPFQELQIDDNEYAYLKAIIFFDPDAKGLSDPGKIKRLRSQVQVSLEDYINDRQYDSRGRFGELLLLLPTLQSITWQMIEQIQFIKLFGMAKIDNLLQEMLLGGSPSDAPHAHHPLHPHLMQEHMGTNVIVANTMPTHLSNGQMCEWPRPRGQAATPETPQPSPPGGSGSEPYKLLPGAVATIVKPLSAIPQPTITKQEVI

`N#CCC#N`: the call in assay [1], in assay [2], in [3], in [4], in [5] and in assay [6] was inactive. Moreover, the result in assay [7] and in [8] was inactive.
As for `CCCCCCCCCCCCOS(=O)(=O)O`, the call in assay [1], in assay [9], in assay [10], in assay [11], in [12] and in [5] was inactive. Besides, the outcome in assay [6], in [7] and in assay [8] was inactive.
Turning to `CCC[CH2][Sn]([CH2]CCC)([CH2]CCC)[CH2]CCC`, the compound was called inactive in assay [1], in [9], in assay [13], in assay [14], in assay [5] and in assay [6]. Besides, in assay [8], the outcome was inactive. Besides, the concentration at half-maximal activity (AC50) in assay [4] was 0.497 µM (active); in [7] it was 17.3 µM (active).
Regarding `CCCCCCCCBr`, the call in assay [1], in assay [9], in assay [10], in assay [11], in assay [13] and in assay [14] was inactive. Further, the compound was classed as inactive in [12], in assay [4], in [5], in assay [6], in assay [7] and in assay [8].
`C#C[C@]1(O)CC[C@H]2[C@@H]3CCC4=CC(=O)CC[C@]4(C)[C@H]3CC[C@@]21C`: the compound was classed as inactive in assay [1], in [14], in [15], in assay [3], in assay [5] and in [7]. The compound was classed as inactive in assay [8].
With `CN(N=O)C(N)=O`, the outcome in assay [1], in assay [9], in assay [10], in [11], in assay [13] and in [2] was inactive. In addition, the call in assay [3], in [12], in [4], in assay [5], in assay [6] and in [7] was inactive. In assay [8], the compound was classed as inactive.
As for `CC(C)C(C)(N)C#N` (stereo not drawn), the compound was called inactive in assay [1], in assay [9], in assay [11], in assay [13], in assay [15] and in assay [5]. The compound was called inactive in assay [6], in assay [7] and in [8].
Regarding `OC[P+](CO)(CO)CO`, the outcome in assay [1], in assay [9], in [10], in assay [11], in assay [15] and in assay [2] was inactive. For the same compound, the compound was called inactive in assay [3], in assay [12], in [4], in assay [5], in assay [7] and in [8].
For `Oc1cc(Cl)c(Cl)cc1Cl`, the AC50 is 59 µM (active) in [1], 66.4 µM (active) in assay [7] and 152 µM (active) in [8]. Besides, the compound was classed as inactive in assay [9], in [10], in assay [15], in [3], in assay [12] and in assay [5]. The outcome in [6] was inactive.
Consider `C[As+](C)(C)CC(=O)[O-]`, for which the compound was classed as inactive in [1], in assay [10], in assay [5], in assay [6], in assay [7] and in assay [8].
As to `CC1CC(=O)O1` (stereo not drawn), the result in [1], in [2], in [12], in assay [4], in assay [5] and in assay [6] was inactive. Besides, the call in assay [7] and in [8] was inactive.

As a reminder, the AC50 is the concentration at which the activity in the assay is half-maximal.
